According to PubChem BioAssay AID624331 (National Center for Advancing Translational Sciences (NCATS), 2012):
Records with an inconclusive call do not appear. Entries that show only a call come without a potency. Activity calls are given as the source filed them. Calls follow the shape of the dose curve; as a rule, active = well fitted activation curve with a large enough effect; inconclusive = small, poorly fitted or top-dose-only effect; inactive = no such curve, though single readings can be large or run the other way.

Assay: qHTS assay for re-activators of p53 using a Luc reporter: Hit Validation with no p53 Expressed
Conditions: p53-null cells, luciferase reporter counter-screen; series mostly up to 46.1 µM
Outline: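 Without p53 expression, cells (1000/well, Opti-MEM + 10% FBS) were exposed 24 h at 37 deg C to compounds in a 1:5 series from 10 mM stock (top 46.1 µM in well). Luminescent signal read 10 min after Amplite addition; actives flag unspecific activation.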
Potency is read from the fitted curve at half-maximal effect.

Row | SMILES | Potency
1 | Cc1cc(C)c2nc(NNC(=O)c3ccc(S(=O)(=O)N4CCCC(C)C4)cc3)sc2c1 (stereo not given) | inactive
2 | Nc1nonc1-n1nnc(C(=O)N/N=C/c2cc(Br)ccc2O)c1CSC1=NCCS1 | inactive
3 | COc1cccc(-c2cn3nc4c(nc3n2)CCCC4)c1 | inactive
4 | COc1ccc2c(=O)c(-c3nc(C)cs3)coc2c1 | inactive
5 | O=c1c2ccccc2oc2nc(-c3ccco3)n(-c3ccccc3)c(=O)c12 | inactive
6 | CN(Cc1ccccc1)c1ncnc2ccc(Br)cc12 | inactive
7 | Cc1ccc(OCC(=O)Nc2ccc(Cl)cc2)c([N+](=O)[O-])n1 | inactive
8 | Cc1ccc(C(=O)Nc2ccn(C)n2)cc1 | inactive
9 | O=C(Nc1ccc(N2CCCCCC2)cc1)c1ccc[nH]1 | 1.84 µM (active)
10 | O=C(Cn1cc2c(n1)CCCCC2)NC1CCCCCC1 | inactive
11 | O=c1oc2ccccc2cc1-c1cn(-c2ccccc2)c(=S)[nH]1 | inactive
12 | COCc1[nH]nc2c1C(c1cccc(OC)c1)C(C#N)=C(N)O2 (stereo not given) | inactive
13 | COc1ccc(NC(=O)/C(Cl)=C(/Cl)S(=O)(=O)Cc2ccc(C)cc2)cn1 | inactive
14 | C=CCn1c(SC(F)F)nc2scc(-c3ccco3)c2c1=O | inactive
15 | CC(=O)Oc1ccc(Cl)cc1/C=C/c1ccc2ccccc2n1 | 23.1 µM (active)
16 | COc1ccc(N(C(=O)Nc2ccc(Cl)cc2)C2=NCCC2)cc1 | inactive
17 | O=C1CCCC(O)=C1N=Nc1c(Cl)cc(Cl)cc1Cl | inactive
18 | CCn1c(=O)c2ccccc2n(Cc2ccccc2C)c1=O | inactive
19 | Clc1ccc(OCc2nc(-c3ccccn3)no2)c(Br)c1 | inactive
20 | C/C(Cn1nnc([N+](=O)[O-])n1)=N\NC(=O)c1ccc(C)cc1 | inactive

Row | SMILES | Potency
21 | Cc1cc(C)cc(OCC(=O)NNC(=O)c2ccccn2)c1 | inactive
22 | Cc1ccc(C)c(C(=O)COC(=O)c2n[nH]c3ccccc23)c1 | inactive
23 | C/C(=N\NC(=O)c1cccs1)C(C)(C)C | inactive
24 | CCOc1ccc2cc(C#N)c(SCC(=O)OC)nc2c1 | inactive
25 | O=C(N/N=C/c1ccccc1O)C1CC(=O)N(c2ccc(Cl)cc2)C1 (stereo not given) | inactive
26 | Cc1ccc(NC(=O)CCN2C(=O)c3cccc([N+](=O)[O-])c3C2=O)c(Br)c1 | inactive
27 | CN(C(=O)NC(=O)C1=C(N2CCOCC2)/C(=C/c2ccccc2)CC1)S(C)(=O)=O | inactive
28 | Cc1sc2nc(CSC(C)C(=O)Nc3ccccn3)[nH]c(=O)c2c1C (stereo not given) | inactive
29 | NNC(=O)c1cccc(O)c1 | inactive
30 | C/C(=N\NC(=S)NC(C)C)c1ccc(Cl)s1 | inactive
31 | COc1ccc(N2CCN(CCCNC(=O)C3(S(=O)(=O)c4ccc(Cl)cc4)CC3)CC2)cc1 | inactive
32 | COc1cc(C(=O)N/N=C(\c2ccccc2)c2ccccn2)cc(OC)c1OC | inactive
33 | NC(=O)c1cc(Cl)ccc1OCC(=O)Nc1ccc2c(c1)OCO2 | inactive
34 | O=C(O)c1ccc(N/N=C/c2ccc3ncccc3c2)cc1 | inactive
35 | O=[N+]([O-])c1cccc(NC(=S)N2CCc3ccccc32)c1 | inactive
36 | CC(OC(=O)c1cccc([N+](=O)[O-])c1)C(=O)N1CCc2ccccc21 (stereo not given) | inactive
37 | CCOCCCNc1nc2c([nH]1)c(=O)n(C)c(=O)n2C | inactive
38 | O=C(C1CCCN1S(=O)(=O)c1ccc(Cl)cc1)N1CCOCC1 (stereo not given) | inactive
39 | Cc1ccc2cc3c(N)c(C(=O)N4CCOCC4)sc3nc2c1 | inactive
40 | O=[N+]([O-])c1ccc(NC(=S)NCCc2ccc(F)cc2)cc1 | inactive
